D2 ag-1: agonists of human D2 dopamine receptor (beta-arrestin); P14416; DiscoveRx PathHunter D2 beta-arrestin, luminescence, 90 min; 100% = 57 uM dopamine signal; activation, % (no concentration beside the values); actives 0.084% (n = 360,000); AID 624465; in the data active = activation above about 40%; inconclusive = between about 15% and that limit
Target sequence (P14416 whole entry, looked up): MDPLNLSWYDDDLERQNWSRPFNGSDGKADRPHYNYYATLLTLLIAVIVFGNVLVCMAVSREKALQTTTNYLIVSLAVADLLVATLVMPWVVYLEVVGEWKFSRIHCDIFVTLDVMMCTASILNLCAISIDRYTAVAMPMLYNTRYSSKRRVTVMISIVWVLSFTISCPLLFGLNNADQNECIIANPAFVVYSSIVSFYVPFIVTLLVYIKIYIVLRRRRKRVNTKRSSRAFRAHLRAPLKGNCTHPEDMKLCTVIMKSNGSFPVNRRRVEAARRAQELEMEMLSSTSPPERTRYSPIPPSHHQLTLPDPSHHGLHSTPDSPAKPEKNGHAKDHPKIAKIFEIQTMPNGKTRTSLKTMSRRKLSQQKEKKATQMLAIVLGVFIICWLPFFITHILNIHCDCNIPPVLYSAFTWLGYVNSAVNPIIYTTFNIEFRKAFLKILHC
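DiscoveRx PathHunter D2 beta-arrestin cells (2,100/well) attached overnight, then compound-stimulated 90 min at 37 C in HBSS/10 mM HEPES/0.1% Tween-20 buffer; beta-galactosidase complementation read by luminescence after 1 h at ambient temperature. Dopamine 57 uM final (EC100) as control.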
D2 PAM-1: D2 dopamine receptor (human) potentiation | actives 0.34% (n = 340,000) | potentiation, % at 10 µM | HEK293 T-REx D2, calcium flux, EC20 dopamine potentiation | AID 485347 | P14416;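 active = potentiation over 3 SD above the plate norm, cut at about 30% in these data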
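Tetracycline-induced HEK293 T-REx cells force-coupled to calcium signalling expressed D2; compounds were pin-added after a 10 s baseline, read kinetically 180 s, then an EC20 dopamine challenge followed with a further 180 s calcium read.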
D2 PAM-2: potentiates the human D2 dopamine receptor allosterically | potentiation, % (no concentration beside the values) | actives 0.23% (n = 360,000) | DiscoveRx D2 beta-arrestin cells, luminescence, 90 min; 100% = 57 uM dopamine signal; in the data active = potentiation above about 50%; inconclusive = mostly about 30% to 49%
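PathHunter beta-arrestin assay in DiscoveRx D2 cells. Compounds were added with an EC20 of dopamine (50 nM final) for 90 min at 37 deg C. Luminescence was read 1 h after detection reagent, with 57 uM dopamine as the EC100 control.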
D2 antagonist: D2 dopamine receptor (human) antagonism | P14416 | HEK293 TREx D2 cells, calcium flux, dopamine EC80 | inhibition, % at 10 µM | actives 2% (n = 340,000); in the data active = inhibition above about 30%; inactive = below that, where a call was filed
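Tetracycline-induced HEK293 T-REx cells expressing D2 force-coupled to calcium signalling were dye-loaded, exposed to compound for 180 s, then challenged with an EC80 of dopamine; calcium flux was followed kinetically for a further 180 s.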
D2 ag-2: activates the human D2 dopamine receptor | HEK293 T-REx D2 cells, calcium flux agonist mode | P14416 | AID 485358 | actives 0.53% (n = 340,000) | activation, % at 2 µM;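 active = activation over 3 SD above normal in the single-dose calcium agonist read, cut at about 30% in these data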
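Tetracycline-induced HEK293 T-REx cells with force-coupled D2 receptor, plated overnight at 30 C, loaded with no-wash calcium dye. After a 10 s baseline, compound was pin-added and calcium flux read kinetically for 180 s; calcium rises flagged agonists.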
Of the large screens only hits and unclear results are named; the others gave an inactive call. This is a sample that favours compounds with a hit; in the whole collection about 2.4% have one here.

Cc1csc(SCC(=O)Nc2ccc(C)c(F)c2)n1	D2 antagonist 37
O=c1[nH]c2ccc(Br)cc2c(=O)o1	none (no result: D2 PAM-1, D2 antagonist, D2 ag-2)
Cc1cc2ncn(/N=C/c3cccnc3)c2cc1C	none
CCOC(=O)N1CCC(NC(=O)c2ccc(CS(=O)c3ccc(Cl)cc3)o2)CC1 (configuration not stated)	none
CCN(CC)c1ccc(/C=C(/C#N)C(=O)NC(C)C)o1	none
CC(=O)CSc1nnc2cc(C)c3cc(C)cc(C)c3n12	none (no result: D2 ag-1, D2 PAM-2, D2 antagonist)
CN1CCN(CCCCOc2ccc(F)cc2)CC1	none
COc1ccc(S(=O)(=O)N2CC(=O)Nc3ccccc32)cc1Cl	D2 PAM-1 60
CCOc1ccc(CCNC(=O)CCCc2nnc3n(CC)c(=O)c4sccc4n23)cc1	none (no result: D2 ag-1, D2 PAM-2, D2 antagonist)
CCc1ccc(NC(=O)C2CCN(S(=O)(=O)c3ccc4c(c3)NC(=O)C(C)S4)CC2)cc1 (configuration not stated)	none
CCN(c1ccccc1C)S(=O)(=O)c1cc2c3c(c1)CCN3C(=O)CC2	none (no result: D2 antagonist, D2 ag-2)
Cc1ccc(S(=O)(=O)NC(CC(=O)O)c2cccs2)cc1 (configuration not stated)	none
CC(C)n1ncc2c(C(=O)NCC(=O)Nc3ccccc3Br)cc(C3CC3)nc21	none
Cc1cc(C)n(-c2nc3ccccc3nc2Nc2cccc(C(=O)NCCc3ccccc3)c2)n1	none (no result: D2 ag-1, D2 PAM-2, D2 antagonist)
COc1ccc(C(=O)C2CCCN(Cc3cccn3-c3ccccn3)C2)cc1F (configuration not stated)	none (no result: D2 antagonist, D2 ag-2)
CCc1nc2ccc(C(=O)Nc3cc(-c4ccccc4)ccc3OC)cn2c1N(C=O)CCC(C)C	D2 ag-1 134 (no result: D2 PAM-1, D2 antagonist, D2 ag-2)
CC(C)OCCCNC(=O)C1CCN(S(=O)(=O)N2CCCC2)CC1	none
COc1ccc(C(CNC(=O)c2cccc(N(C)C)c2)N2CCCC2)cc1 (configuration not stated)	D2 antagonist 47
COc1ccc(CC(=O)NC(CC(=O)O)c2ccc(OC)cc2)cc1 (configuration not stated)	D2 antagonist 36
COc1ccc(Cn2c(C(=O)O)c(CNCCc3ccccc3Cl)c3ccc(C)cc32)cc1	none (no result: D2 ag-1, D2 PAM-2, D2 antagonist)
c1ccc(CSc2ncn[nH]2)nc1	D2 antagonist 42
Cc1n[nH]c(C)c1N1C(=O)c2cccc3c(N4CCCCCC4)ccc(c23)C1=O	D2 ag-2 84
CSc1ccc2c(c1)C(N1CCN(C)CC1)Cc1ccccc1S2 (configuration not stated)	D2 antagonist 81
CCN(CC)CCCNC(=O)CCn1nc(-c2ccccc2)ccc1=O	none
O=C(NCc1ccccn1)c1cccc(S(=O)(=O)Nc2ccc(F)cc2)c1	none
COc1ccccc1N1CCN(CCOc2c(OC)cccc2OC)CC1	D2 antagonist 97.5
Cc1ccccc1NC(=O)c1ccc(Cn2cc([N+](=O)[O-])cn2)o1	D2 antagonist 32.1
Cc1ccc(C)c(N2CCN(C(=O)c3cc4c(=O)n(Cc5cccs5)ccc4nc3C)CC2)c1	none (no result: D2 ag-1, D2 PAM-2, D2 antagonist)
O=C(Nc1ccc(Cl)c(C(=O)N2CCOCC2)c1)c1ccccc1	D2 PAM-1 52
Cc1ccc(CNC(=O)c2cc3c(s2)CN(Cc2ccccc2)C3)cc1	D2 antagonist 39
COc1cc(C(=O)NNC(=O)C2CSC3(C)CCC(=O)N23)cc(OC)c1OC (configuration not stated)	D2 antagonist 41
COC(=O)c1cnn(-c2ccc(C)c(C)c2)c1-n1cccc1	D2 antagonist 30
COC(=O)c1cc(CNC(=O)c2ccc(S(=O)(=O)N(C)c3ccccc3)cc2)ccc1OC	D2 antagonist 74
CCOc1cc(/C=N\Nc2nc(Nc3ccccc3)nc(N3CCOCC3)n2)ccc1OC(=O)c1ccco1	D2 ag-1 inconclusive, D2 PAM-2 64.7 (no result: D2 PAM-1, D2 antagonist, D2 ag-2)
COc1ccc(NC(=S)NNS(=O)(=O)c2ccc3ccccc3c2)c(OC)c1	D2 antagonist 43.5
CC(C)(C)C(=O)NC1CCN(C(=O)N2CCCC2)CC1	D2 antagonist 32.4 (no result: D2 PAM-1)
Cc1cccc(NC(=O)Cn2cnc3sc(C)c(S(=O)(=O)N4CCC(C)CC4)c3c2=O)n1	D2 antagonist 32
CCCCc1ccc(NC(=S)N2CCN(c3ccccn3)CC2)cc1	none
O=C1Nc2cc(C(=O)N3CCOCC3)ccc2S/C1=C\c1ccccc1	D2 antagonist 47.4
CC(=O)c1ccc(S(=O)(=O)NC2CC(=O)N(c3cccc(F)c3)C2)cc1 (configuration not stated)	none
CC(=O)Nc1ccc(NC(=O)CCn2cnnn2)cc1	none
CN(Cc1ccccc1F)c1nc(-c2cccnc2)nc2ccccc12	none (no result: D2 PAM-1, D2 antagonist, D2 ag-2)
Cc1nccn1CCOc1ccccc1Cl	none
CC(C)CCNC(=O)Cc1ccccc1[N+](=O)[O-]	D2 PAM-1 33
COc1ccccc1CCNC(=O)Cc1c(C)c2ccc(O)cc2oc1=O	none (no result: D2 ag-1, D2 PAM-2, D2 antagonist)
CCc1ccc(C2CC(=O)c3c([nH]c(C(=O)OCCOc4ccccc4)c3C)C2)cc1 (configuration not stated)	none (no result: D2 ag-1, D2 PAM-2, D2 antagonist)
CC(CCc1ccccc1)N1CCN(Cc2ccccc2)CC1 (configuration not stated)	D2 antagonist 61
COc1ccccc1N1CCN(c2nc3ccc(C)cc3nc2-n2nc(C)cc2C)CC1	none (no result: D2 ag-1, D2 PAM-2, D2 antagonist, D2 ag-2)
CCC(C)N1C(=O)/C(=C/c2c(NCCCOC(C)C)nc3c(C)cccn3c2=O)SC1=S (configuration not stated)	D2 ag-2 34
Cc1nc2c(c(C)c1CCC(=O)NCc1ccc(Cl)cc1)c(=O)n(C)c(=O)n2C	none (no result: D2 ag-1, D2 PAM-2, D2 antagonist)
Cc1ncoc1C(=O)N1CCCC(C(=O)c2ccc(-c3ccccc3)cc2)C1 (configuration not stated)	D2 antagonist 52
CCOC(=O)Cc1ccc(NC(=O)Nc2cccc(OCc3cc(=O)n4cc(C)ccc4n3)c2)cc1	none (no result: D2 ag-1, D2 PAM-2, D2 antagonist, D2 ag-2)
Cc1ccc(C(C)C)c(OCCNCCc2ccccc2)c1	D2 antagonist 41
Cc1ccc(S(=O)(=O)N(C)C)cc1NC(=O)C1CCCN(C(=O)c2ccc(Cl)cc2)C1 (configuration not stated)	D2 antagonist 31.2
O=C(NCc1ccc(Cl)cc1)C1CCCN(C(=O)c2ccc(Cl)cc2)C1 (configuration not stated)	D2 antagonist 38.4
Cc1cccc(C(=O)NCCc2nnc(SCC(=O)Nc3cccc(C(=O)O)c3)n2C)c1	none (no result: D2 antagonist, D2 ag-2)
COc1ccc(-n2nnnc2-c2cccc(OC)c2)cc1	D2 antagonist 35.6
Cc1nnc(NC(=O)CSc2nnc(CC(=O)Nc3ccccc3F)n2C)s1	none
COc1cc(C(=O)Nc2cc(S(C)(=O)=O)ccc2Cl)ccc1OCC(=O)N1CCOCC1	D2 antagonist 36
Fc1cccc(CSc2ncnc3c2oc2ccccc23)c1	D2 antagonist 31
O=C(c1ccc(NC(=O)C2(c3ccccc3)CCOCC2)cc1)N1CCOCC1	D2 antagonist 32
O=C(Nc1cccc(CNCCc2c[nH]c3ccccc23)c1)c1ccccc1Cl	D2 antagonist 72.4
Cc1ccc(S(=O)(=O)Nc2c(Cl)c(Cl)c(O)c3ccccc23)cc1	none (no result: D2 ag-1, D2 PAM-2)
COC(=O)c1ccc(NC(=O)CSc2nc(C)cc(C)c2C(=O)Nc2ccccc2)cc1	none (no result: D2 ag-1, D2 PAM-2, D2 antagonist)
